Calb FLC: C. albicans growth inhibition with fluconazole, primary screen, CaCi-2 strain, Alamar Blue fluorescence. 300,000 compounds, 0.57% hits. growth inhibition, % (concentration not given with the values). C. albicans CaCi-2 (fluconazole-resistant clinical isolate) + fluconazole, 48 h. AID 1979, 2009;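 active = growth inhibition above about 58% in most replicates, limit read from the data, passing the limit was not always enough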;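 note: all wells also contain fluconazole at 8 µg/ml as a sub-toxic cotreatment; 0% = median of DMSO wells and 100% = median of geldanamycin control wells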
PP5 primary: PP5 phosphatase inhibitors, primary screen, biochemical, fluorescence | AID 1987, 2009 | Serine/threonine-protein phosphatase 5 (Homo sapiens), P53041 | inhibition, % at 6.7 µM | purified PP5c, OMFP substrate fluorescence | 320,000 compounds, 0.18% hits;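 active = inhibition above the campaign's mean inhibition across all tested compounds plus 3 SD, cut at about 9.5% in these data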;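 note: 0% = DMSO only and 100% = 100 µM cantharidin control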
PP1 inh: PP1-alpha phosphatase inhibitors, primary screen, counter-screen for PP5 inhibitor project, biochemical, fluorescence, OMFP substrate, single point; Serine/threonine-protein phosphatase PP1-alpha catalytic subunit (Homo sapiens), P62136; purified PP1alpha; inhibition, % at 6.7 µM; 320,000 compounds, 0.9% hits;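 active = inhibition above the mean inhibition of all tested compounds plus 3 SD, computed separately for each screening campaign, cut at about 15% in these data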
Target sequence (P62136 whole entry, looked up): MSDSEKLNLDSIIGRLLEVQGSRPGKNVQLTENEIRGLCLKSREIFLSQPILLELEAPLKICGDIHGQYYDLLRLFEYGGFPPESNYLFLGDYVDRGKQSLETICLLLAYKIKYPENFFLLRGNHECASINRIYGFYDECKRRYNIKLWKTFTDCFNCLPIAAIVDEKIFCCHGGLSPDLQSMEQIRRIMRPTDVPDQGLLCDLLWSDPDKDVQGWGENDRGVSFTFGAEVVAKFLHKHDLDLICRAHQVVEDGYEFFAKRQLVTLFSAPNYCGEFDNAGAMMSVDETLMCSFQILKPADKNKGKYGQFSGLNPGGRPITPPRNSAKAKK
ALR H2O2 inh: inhibitors of human ALR sulfhydryl oxidase, primary screen, biochemical, H2O2 detection, HRP-luminol luminescence, single point. purified ALR, DTT oxidation. inhibition, % (test concentration not listed). 290,000 compounds, 3.8% hits;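 active = mean replicate inhibition above about 79%, with every replicate also reaching it, limit read from the data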
Target sequence (P55789 whole entry, looked up): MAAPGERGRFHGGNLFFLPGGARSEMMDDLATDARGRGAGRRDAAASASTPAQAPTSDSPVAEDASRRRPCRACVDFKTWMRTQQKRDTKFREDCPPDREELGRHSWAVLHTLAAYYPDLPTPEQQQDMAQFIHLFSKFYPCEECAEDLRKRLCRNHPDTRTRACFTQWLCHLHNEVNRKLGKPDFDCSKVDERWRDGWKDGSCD
CSC inhib: cancer stem cell viability inhibitors, primary screen, luminescence; cancer stem cell-like cells viability; inhibition, % at 7.5 µM; 300,000 compounds, 1.1% hits; AID 2717, 2010; in the data active = inhibition above about 75%; tested in HMLE shEcad cells
An asterisk follows results filed as active; u = inconclusive; x = no result shown. Rows were chosen to be rich in hits. Some 5.4% of all compounds tested hit in one or more screens of this group.

SMILES | Calb FLC | PP5 primary | PP1 inh | ALR H2O2 inh | CSC inhib
O=C(Nc1ccc(F)c(F)c1)C1CCCN(S(=O)(=O)c2cnc[nH]2)C1 (centres undefined) | -1 | 0 | -1 | x | -1
COCCNC(=O)Cn1nc(-c2ccc(Cl)cc2)c2ccccc2c1=O | 8 | 1 | 2 | -6 | -8
CCN(CC)c1ccc(NC(=O)COc2ccc(-n3cnnn3)cc2)cc1 | x | x | x | 99* | -12
Cc1ccc(NC(=O)CN(C)C(=O)COC(=O)COc2ccc(C#N)cc2)cc1 | -4 | 1 | -3 | 6 | -14
COc1ccc(OC)c(NC(=O)CCN2CCN(c3ccccc3)CC2)c1 | 7 | -1 | -1 | 92* | -16
CCN(CC)c1ccc(NS(=O)(=O)c2ccc(OC)cc2)cc1 | -50 | 2 | 3 | 99* | -6
O=c1[nH]c(CSc2nc3ccccc3s2)nc2ccccc12 | 4 | 3 | -3 | -129 | -18
CCOC(=O)C1=C(N)n2c(s/c(=C\c3cccnc3)c2=O)=C(C(=O)OC)C1c1cccnc1 (centres undefined) | -3 | 2 | 2 | -8 | -2
O=C(NNC(=S)Nc1ccccc1)c1cccs1 | -2 | -1 | -2 | 31 | -9
CCN(CC)c1ccc(NC(=O)c2cc(Cl)ccc2OC)cc1 | -5 | 2 | -3 | 98* | 49
O=C1/C(=C/c2cccnc2)CCc2c1[nH]c1ccccc21 | 76* | 3 | 0 | -11 | 19
NC(=O)C1CCN(C(=O)CSc2ccccn2)CC1 | -1 | 3 | -2 | -6 | -4
Cc1cccc(OCCCC(=O)Nc2ccc(N(C)C)cc2)c1 | 1 | 3 | 1 | 92* | 36
CC(C)(C)c1ccc(Cc2n[nH]c(=S)[nH]c2=O)cc1 | 78* | 3 | 1 | 28 | -1
COc1ccc(NC2CCCN(C(=O)CN3CCOC3=O)C2)cc1OC (centres undefined) | 4 | 2 | 5 | 100* | -9
CCCCOc1ccc(C(=O)NNC(=S)NC(=O)CC)cc1 | 87* | 2 | -2 | -4 | 47
COc1ccc(N2CCN(CCCn3c(=S)[nH]c4ccccc4c3=O)CC2)cc1 | 8 | 2 | -5 | 95* | 33
CC(=O)c1cccc(NC(=O)c2cc(=O)c3ccccc3o2)c1 | -3 | -2 | -2 | -17 | -6
Cn1c(Nc2ccccc2)nc2ccccc21 | -7 | 2 | 0 | 15 | 4
Cc1cccc(C)c1NCc1nnc(SCC(=O)Nc2nc(-c3ccccc3)cs2)n1-c1ccccc1 | 35 | -1 | -1 | x | 9
O=C(/C=C/c1ccccc1O)c1ccc(Cl)cc1 | 9 | 0 | 17* | 52 | -5
COc1ccc(Nc2cc(C(=O)NCCCN3CCOCC3)c3ccccc3n2)cc1 | -3 | 2 | 1 | 64 | -28
Cc1ccc(S(=O)(=O)c2cc(Nc3ccccc3)ccc2O)cc1 | 51 | -7 | 7 | 100* | 27
COc1ccc(Cc2noc(-c3ccc([N+](=O)[O-])cc3)n2)cc1OC | -2 | 3 | -5 | -31 | 10
Cc1ccc(C(=O)NC(=S)NNC(=O)CC#N)cc1 | 109* | 3 | -1 | 99* | -7
SMILES | Calb FLC | PP5 primary | PP1 inh | ALR H2O2 inh | CSC inhib
CCOc1ccc(CCNC(=O)C2CCN(S(=O)(=O)N3CC(C)CC(C)C3)CC2)cc1OCC (centres undefined) | 6 | 0 | 1 | -4 | -18
O=C(N/N=C/c1ccc(O)c(O)c1)c1cccc(S(=O)(=O)N2CCCCC2)c1 | -2 | -1 | 4 | 99* | 10
CCOc1cccc2cc(-c3csc(NC(=O)CCC(=O)NCCCN4CCC(C)CC4)n3)c(=O)oc12 | 0 | 2 | -4 | 99* | 5
O=C(N/N=C/c1cn(-c2ccccc2)nc1-c1ccc2c(c1)OCCO2)c1ccncc1 | 17 | 2 | 7 | 14 | x
Oc1ccc(C=Nc2ccccc2-c2nc3ccccc3[nH]2)c(O)c1 | 1 | 5 | 1 | 82* | x
CCCNC1=C(N(C(C)=O)c2cccc(F)c2)C(=O)c2ccccc2C1=O | 1 | 5 | 3 | -124 | 102*
Cc1cccc(-n2c(Cc3ccccc3)n[nH]c2=S)c1 | 11 | -2 | 0 | 5 | 4
O=C(c1cccc(Cl)c1)N1CCC(=O)N(C(COCc2cccc(Cl)c2)Cc2ccccc2)CC1 (centres undefined) | 22 | 2 | 12 | -2 | 12
Cn1cc(/C=N/Nc2ccccc2)c2ccccc21 | 101* | -1 | 3 | -20 | -7
Cc1ccc(C(=O)COC(=O)C(C)N2C(=O)C3C4CCC(C4)C3C2=O)cc1 (centres undefined) | -4 | 2 | 0 | -10 | -5
COc1ccc(NC(=O)c2cccc(OS(=O)(=O)N(C)C)c2)cc1 | 42 | 2 | 2 | 2 | x
NC(=S)N=Nc1ccc(NN=C(N)N)cc1 | x | 2 | 1 | 98* | -12
COc1ccc(C(=O)CSc2nnc(-c3ccco3)n2CC2CCCO2)cc1 (centres undefined) | -8 | 1 | -2 | 32 | -8
Cc1ccc(NC(=O)CS(=O)CC(=O)NCCCN(C)c2ccccc2)cc1 (centres undefined) | -5 | 4 | -7 | u | -8
CCn1c(=NC(=O)CSC(C)=O)sc2cc(OC)ccc21 | 2 | 2 | 2 | 52 | -22
COCCNC(=O)Cn1c(=O)n(Cc2ccc(C(=O)NCCc3ccc(OC)c(OC)c3)cc2)c(=O)c2ccccc21 | -1 | 3 | -1 | -11 | -13
NNC(=O)CCc1nc2ccc(O)cc2[nH]1 | 56 | 1 | -4 | 96* | 6
Cn1c(SCC(=O)Nc2cccc(F)c2)nc2c(c1=O)SCC2 | 1 | 4 | -3 | 94* | 8
COC(=O)c1c(NC(=O)/C=C/c2ccc3c(c2)OCO3)sc(C)c1C | 4 | 1 | 0 | 38 | 103*
OCCCCC#Cc1c(-c2ccsc2)sc2ccccc12 | 6 | 4 | -6 | -4 | 99*
CCCC(c1nnnn1Cc1ccco1)N1CCN(c2ccccc2)CC1 (centres undefined) | 5 | 0 | -2 | 88* | -9
CNC(=O)c1ccsc1NC(=O)c1ccc(S(=O)(=O)N2CCCc3ccccc32)cc1 | -1 | 3 | 6 | 3 | 25
CCNC(=O)COc1ccc(F)cc1C(=O)c1cnn(-c2ccccc2)c1 | 7 | -5 | 3 | -1 | 17
Nc1cccc(Nc2ncnc3ccccc23)c1 | 2 | -4 | -3 | 99* | -10
CC(C)OCCCNC(=O)c1cccs1 | -7 | -1 | -2 | 0 | -8

Compound activity from PubChem BioAssay.
